L3MBTL1 inh: L3MBTL1 (human) inhibition | Q9Y468 | AlphaScreen L3MBTL1–H3K9me1 peptide binding | Potency, µM (top dose mostly 57.1 µM), without a hit: at the top dose activity, negative = inhibition, most hits filed as inhibitors | 230,000 compounds, 0.66% hits; further: potency means the concentration at half of the fitted maximal effect; on the % scale 0 is the no-effect control and ±100 the full control effect; nearly all actives have a fitted effect of over 60% in size
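Read-out is AlphaScreen signal from streptavidin donor and nickel chelate acceptor beads (10 ug/mL final each) bridging L3MBTL1 (50 nM) and biotinylated K9-monomethylated H3(1-15) peptide (75 nM), after 30 min compound exposure at room temperature.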
G9a block: blocks human histone lysine methyltransferase G9a; G9a H3K9 monomethylation, AlphaScreen, 2 h; Potency, µM (titrated, usually from 102 µM), for the others: at the highest dose activity, negative = inhibition, hits mostly inhibitors; 350,000 compounds, 8.8% hits; further: potency means the concentration at half of the fitted maximal effect; on the % scale 0 is the no-effect control and ±100 the full control effect; nearly all actives have a fitted effect of over 75% in size
Target sequence (Q96KQ7 913-1193 limits assumed): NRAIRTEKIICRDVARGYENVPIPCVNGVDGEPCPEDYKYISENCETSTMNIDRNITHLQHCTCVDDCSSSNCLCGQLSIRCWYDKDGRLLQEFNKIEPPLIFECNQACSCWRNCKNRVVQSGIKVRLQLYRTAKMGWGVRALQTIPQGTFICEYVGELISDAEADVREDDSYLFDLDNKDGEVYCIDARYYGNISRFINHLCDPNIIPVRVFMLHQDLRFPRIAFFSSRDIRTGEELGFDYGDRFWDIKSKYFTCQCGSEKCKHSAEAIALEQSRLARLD
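Using a bead-based AlphaScreen, monomethylated H3K9 product from 2 h room-temperature reactions (G9a 20 nM, peptide 500 nM, SAM 20 uM) was detected with 0.5 ug/mL rabbit anti-H3K9me1 antibody.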
BAZ2B block: inhibitors of human BAZ2B bromodomain; Q9UIF8; AlphaScreen BAZ2B-H3K14Ac peptide displacement; Potency, µM (top dose mostly 114 µM), without a hit: at the highest dose activity change, negative = inhibition, hits mostly inhibitors; 360,000 compounds, 4.4% hits; AID 504333; further: potency means the concentration at half of the fitted maximal effect; on the % scale 0 is the no-effect control and ±100 the full control effect; nearly all actives have a fitted effect of over 60% in size
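Protein-peptide AlphaScreen: BAZ2B 50 nM, b-H3K14Ac 50 nM, 1x PBS pH 7.4 + 0.01% Tween-20. Preincubation 30 min RT; cpd 30 min RT (top 110 uM); beads 20 min RT, light-protected.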
JMJD2A Tudor inh: JMJD2A Tudor domain (human) inhibition. O75164. AlphaScreen JMJD2A-Tudor / H3K4me3 peptide binding. Potency, µM (highest dose often 114 µM), without a hit: at the highest dose activity change, negative = inhibition, most hits filed as inhibitors. 390,000 compounds, 4.4% hits. AID 504339; further: potency means the concentration at half of the fitted maximal effect; on the % scale 0 is the no-effect control and ±100 the full control effect; nearly all actives have a fitted effect of over 50% in size
HP1b chromo inh: inhibitors of HP1-beta chromodomain binding to methylated histone tails | AlphaScreen HP1-beta / biotin-H3K9me3 peptide binding | Potency, µM (series often up to 114 µM), for the others: at the top dose activity change, negative = inhibition, hits mostly inhibitors | 390,000 compounds, 0.56% hits | AID 540317; further: potency means the concentration at half of the fitted maximal effect; nearly all actives have a fitted effect of over 70% in size
Target sequence (P83916 whole entry, looked up): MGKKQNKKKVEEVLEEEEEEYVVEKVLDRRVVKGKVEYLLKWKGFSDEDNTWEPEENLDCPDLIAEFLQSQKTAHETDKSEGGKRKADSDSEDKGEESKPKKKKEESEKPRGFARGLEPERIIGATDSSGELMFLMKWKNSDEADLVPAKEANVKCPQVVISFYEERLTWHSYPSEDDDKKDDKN
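AlphaScreen: HP1-beta (50 nM) preformed 30 min with biotin-H3(1-18)K9me3 peptide (50 nM) in PBS pH 7.4, 0.01% Tween-20. Compound added for 30 min at RT, then streptavidin donor/nickel chelate acceptor beads (10 ug/mL) for 30 min.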
PI5P4K alpha inh: inhibitors of human PI5P4K alpha; max response, %; PI5P4Kalpha enzyme, ADP-Glo luminescence, 60 min; hits give low values; AID 652105; 330,000 compounds, 1.2% hits; active means max response of -50% or lower; inconclusive means between -30% and -50%; inactive means -30% or higher; further: value at the top dose of about 77 µM; on the % scale 0 is the no-effect control and ±100 the full control effect
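qHTS, 1536-well: enzyme/substrate mix, compound by pin tool, 5 microM ATP final; RT 60 min; ADP-Glo reagents 1 (45 min) then 2 (30 min); luminescence.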
An asterisk follows results filed as active; ? = inconclusive; nt = not tested or not shown; ! = repeats disagree; [ ] = another dose, or the depositor's remark. Shown are actives, neighbours in structure and some others; about 11% of the full set was active somewhere. Unless noted, the call rests on the fitted dose curve; in most records, active means well fitted inhibition curve with a large enough effect; inconclusive means small, poorly fitted or top-dose-only effect; inactive means no such curve, though single readings can be large or run the other way.

SMILES | L3MBTL1 inh | G9a block | BAZ2B block | JMJD2A Tudor inh | HP1b chromo inh | PI5P4K alpha inh
Cc1c(NC(=S)NC(=O)c2sc3ccccc3c2Cl)cccc1C(=O)O | -3.2% | 4.47µM* | 50.1µM* | ? | -6.5% | -19.3
CCOc1ccc(OCC)c(NC(=O)CC(C)n2nc(C)cc2C)c1 (stereo not given) | nt | 0.3%[59 µM] | -15.0% | -22.0% | 26.1% | nt
C[C@@H]1C(=O)N(S(=O)(=O)c2ccccc2[N+](=O)[O-])[C@H]1c1ccc(-c2ccccc2)cc1 | nt | nt | nt | -19.3% | -4.6% | nt
CC(C)Cn1c(-c2ccco2)nc2c(c(=O)c3ccccc3n2C)c1=O | -10.8% | ? | -34.3% | nt | nt | nt
CCN1C(=O)/C(=C2/Sc3ccccc3N2CC)SC1=S | 0.6% | nt | -7.5% | -3.7% | 30.9% | 3.7
COc1ccc(-n2c(=O)cnc3cnc(N4CCN(C)CC4)nc32)cc1 | nt | 4.0%[0.501 µM] | nt | nt | nt | nt
CCC(=O)O[C@]1(C(=O)CCl)[C@@H](C)CC2C3C[C@H](F)C4=CC(=O)C=CC4(C)[C@@]3(F)C(O)CC21C (stereo not given in full) | nt | 7.5%[12.7 µM] | nt | nt | nt | nt
Nc1nc(-c2ccc3c(c2)CCCC3)c(CC(=O)O)s1 | nt | 50.1µM* | -5.2% | -20.4% | 22.3% | 2.5
CCn1c(SCC(=O)c2ccccc2)nnc1-c1cnccn1 | 0.1%[11.4 µM] | -4.5%[12.7 µM] | 11.2% | -10.4% | 22.5% | nt
O=C1[C@H]2[C@@H](C(=O)N1c1cccc3ccccc13)C1(C(=O)c3ccccc3C1=O)N1CCC[C@@H]21 | -14.3% | 39.8µM* | ? | -9.5% | 6.5% | 4.4
CN1CCN(/N=C/c2cccc(Cl)c2Cl)CC1 | -5.5% | 39.8µM* | ? | ? | -15.6% | 8.2
CN1CCC(=O)N([C@H](CO)c2ccccc2)CC1 | 1.5% | 44.7µM* | -26.9% | -20.0% | 51.7% | -2.1
Cc1ccc(C(C)(O)CS(=O)(=O)Cc2ccccc2)cc1 (stereo not given) | nt | 56.2µM* | -25.4% | -5.3% | 65.5% | 0.2
O=C(Cn1cc(S(=O)(=O)Cc2cccc(Cl)c2)c2ccccc21)Nc1ccccc1C(F)(F)F | nt | -1.8%[59 µM] | -11.8% | -1.3% | 18.1% | nt
COc1ccc(-n2c(=O)c(-c3ccc(Cl)cc3)nc3cnc(N4CCOCC4)nc32)cc1 | nt | 7.5%[12.7 µM] | nt | nt | nt | nt
CC(NCCc1ccc(S(N)(=O)=O)cc1)C(=O)NCCc1ccc(F)cc1 (stereo not given) | nt | 8.1% | 50.1µM* | 25.1µM* | ? | 0.0
O=[N+]([O-])c1cc([N+](=O)[O-])c(Oc2cccc3ccccc23)cc1NN1CCCCC1 | nt | nt | nt | ? | -16.3% | 3.9
O=C(NCc1ccccc1)C1CCN(S(=O)(=O)Cc2ccccc2)CC1 | nt | -20.8%[59 µM] | -3.4% | -9.3% | 45.6% | nt
CSc1nn(CC(=O)Nc2cc(C)ccc2C)c(N)c1S(=O)(=O)c1ccccc1 | nt | -2.3%[59 µM] | -9.6% | -29.9% | 6.0% | nt
CC1Cc2ccccc2N1C(=O)CSc1ncc(-c2ccc(F)cc2)n1C (stereo not given) | -26.2% | ? | 28.2µM* | 56.2µM* | ? | 1.6
C#CCOCCOCCOCCNc1nc(N2CCOCC2)nc(N2CCN(C(=O)CCCCCCCCCCNC(=O)[C@@H]([C@H](C)CC)n3cc(CCCCCN)nn3)CC2)n1 | -4.1% | 9.7%[2.33 µM] | ? | ? | 7.0% | -5.7
COc1cccc(Nc2ncc3nc(C)c(=O)n(C4CC4)c3n2)c1 | nt | -1.8%[0.501 µM] | nt | nt | nt | nt
Oc1cccc(/C=N/Nc2cccc3cccnc23)c1 | ? | 35.5µM* | ? | ? | ? | 31.3
COc1ccc(CN2CCNC(=O)C2CC(=O)NCc2cccc(C)n2)c(OC)c1 (stereo not given) | 4.2% | -40.4% | ? | -13.0% | 4.4% | -4.8
Cc1ccccc1-c1nc(C#N)c(N2CCC(C)CC2)o1 | nt | 35.5µM* | ? | ? | ? | 16.3
FC(F)OC(Cl)C(F)(F)F (stereo not given) | nt | -1.4%[12.7 µM] | nt | nt | nt | nt
CCCCOc1cccc(C(=O)Nc2sc3c(c2C(=O)OCC)CCCC3)c1 | nt | 23.1%[59 µM] | 19.5% | 11.4% | 88.5% | nt

Assay outcomes as filed in PubChem.
